Reference: the supplement of paper PMC6555819

Test system: RARa homodimer (NR concentration 270 nM)
Assay: PBM binding z-score (relative to random genomic background probes); higher = stronger binding; sequences stand for … in GC…GCGATTGACAGCGTAGAATGAAGG
How it was run: (§1)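 Antibodies against each partner of ligand-free nuclear receptor dimers (one per run) detected binding on custom Agilent 4×180K protein-binding microarrays after 1 h incubation. The double-stranded probes had 34-nt variable regions carrying direct-repeat seeds, single-nucleotide variants, half-site ablations and random human genomic background sequences. Binding z-scores, from regression-normalized fluorescence, use the random background probes as reference.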

Row | Sequence | PBM binding z-score
1 | TCATTTAGGTAAAAGGTGAAAGTCGGTGTGGTAA | 1.77
2 | CCTAGTTAGTCAGGAGGTCACACACCGGATATGA | 2.45
3 | TATACAGGGTCAAAGGCCAGAGGACGAATGTCGA | 0.998
4 | GTACCAAGGTGAATAGGTGGTTGATGAGTAGGCG | 0.656
5 | CGAACGAGGGCAGGAGTTGATAGCAAATGCCGAT | -0.0684
6 | CCTTACGGGTCACGAGGCTATAGCACGACGAGCG | 0.264
7 | TCTATTAGTTGAAGGACAACCGACGAGTCCGTTT | 1.51
8 | CGTCCAAGGCCATAGGAGGTCAGTGAAGACAGAT | -0.0451
9 | CCTACTGGGCCATTCAGAGGTCATTCATCATATG | 0.581
10 | AGAATGAGGTTATACGTGGATCAGGGAAGAAAGT | 0.612
11 | TCATATATGTAATACAGGTGAAAGTCGGCATCTA | 0.947
12 | ATCGAAAGGTCGGGGTGAGTATAGAGAAAGGGAA | 1.53
13 | ATCTCTAGGTAAAGTTCAGGGAAAGATCGATAGA | 1.68
14 | ATATGTAGGTTACATCCGGGTCACTCAGGCTATG | 0.95
15 | GCTAGAAGGCCATTTGGGTCACTCAATGACGGGC | -0.572
16 | GGAACGAGGGCTAGTTGATAGCAGAGTTTGATGG | -0.525
17 | TGAACGAGGTTAAAGATCAGGGAACGTGGCGTCG | -0.0319
18 | TCATATAGGTAAAGATGAAAGTCGAACGATATGA | 0.0923
19 | AGAACGAGGGCAATGAGTTGATACCACGGGTGGC | -0.193
20 | CAGCCTGGGTCAGGGCCAGTATAGGAGGAACGTT | -0.125

Row | Sequence | PBM binding z-score
21 | CCTTACGGGTCACGAGGTTATAACACGACGAGCG | 0.574
22 | TCTGCGAGGTCAACGATGGTCAGCTAATCTGCTA | 0.126
23 | GCTAGCAGCCCATTTGGGTCACTCAATGACGGGC | -1.15
24 | CCTGCTGGGTCAATGGTCAGCTAAAGCAGCTCGC | -0.395
25 | TAGCCTAAGTCATTCAGGGGCCAGTATAGAAAGC | -0.483
26 | CCTTACGGGTCACTAACAGGTTATAGCATTTGGA | 1.72
27 | TTCCCAAGGTGAAAGGTCGTTGATGCACGCCTTG | -0.11
28 | AGAACGAGGGCACGCTGAGTTGATATCAGAGTAG | -0.122
29 | CTACCAAGGTGAACAAGGTCGTGGATTACTATTC | 0.0898
30 | CGAACTAGGGCAAGGACAGTGAATCTCCGCACGC | -0.534
31 | CGAATTAGGTCAGAACAGGACAGTGAAGGATGAT | 1.19
32 | GCTCCTAGGTCAGGTTGGTCAGCTAACGGGTACG | -0.173
33 | TTACCTAGGTGAAAGGTCGTTGATGCACGCCTTG | -0.203
34 | TCTATTAGTTGATTAGGGCAACCAAAACAGCGGA | 1.11
35 | TCGAGTTGGTCAAAGGTCACACACTCGAAATGCG | 4
36 | CAAACTAGGTCACGAAAGGACAAAGTCGAATGAC | 1.93
37 | TAGCCTAGGTCAGATCGAGCCAGTATACGCTATA | -0.528
38 | AATACAGGGTCACTAGGCCAGACTAGGTACGAAT | 0.731
39 | CGTCCGAGGTCAGAGAGGTCAGTGAATGCCGAGT | 0.718
40 | CAAACTAAGTCACAGAGGTCAAAGTCCGTGCGTA | 2.59

Test system: RARb:RXRa (NR concentration 270 nM, RXRa partner concentration 90 nM)
Assay: as above
How it was run: as §1

Row | Sequence | PBM binding z-score
41 | TCATTTAGGTAAAAGGTGAAAGTCGGTGTGGTAA | 2.05
42 | CCTAGTTAGTCAGGAGGTCACACACCGGATATGA | 3.69
43 | TATACAGGGTCAAAGGCCAGAGGACGAATGTCGA | 4.43
44 | GTACCAAGGTGAATAGGTGGTTGATGAGTAGGCG | 1.21
45 | CGAACGAGGGCAGGAGTTGATAGCAAATGCCGAT | 1.8
46 | CCTTACGGGTCACGAGGCTATAGCACGACGAGCG | 4.23
47 | TCTATTAGTTGAAGGACAACCGACGAGTCCGTTT | 0.981
48 | CGTCCAAGGCCATAGGAGGTCAGTGAAGACAGAT | 2.9
49 | CCTACTGGGCCATTCAGAGGTCATTCATCATATG | 2.9
50 | AGAATGAGGTTATACGTGGATCAGGGAAGAAAGT | 1.55
51 | TCATATATGTAATACAGGTGAAAGTCGGCATCTA | 0.42
52 | ATCGAAAGGTCGGGGTGAGTATAGAGAAAGGGAA | 3.83
53 | ATCTCTAGGTAAAGTTCAGGGAAAGATCGATAGA | 2.99
54 | ATATGTAGGTTACATCCGGGTCACTCAGGCTATG | 2.41
55 | GCTAGAAGGCCATTTGGGTCACTCAATGACGGGC | 2.2
56 | GGAACGAGGGCTAGTTGATAGCAGAGTTTGATGG | -0.19
57 | TGAACGAGGTTAAAGATCAGGGAACGTGGCGTCG | 1.95
58 | TCATATAGGTAAAGATGAAAGTCGAACGATATGA | 0.318
59 | AGAACGAGGGCAATGAGTTGATACCACGGGTGGC | 2.19
60 | CAGCCTGGGTCAGGGCCAGTATAGGAGGAACGTT | 2.83

Row | Sequence | PBM binding z-score
61 | CCTTACGGGTCACGAGGTTATAACACGACGAGCG | 4.58
62 | TCTGCGAGGTCAACGATGGTCAGCTAATCTGCTA | 5.18
63 | GCTAGCAGCCCATTTGGGTCACTCAATGACGGGC | 0.893
64 | CCTGCTGGGTCAATGGTCAGCTAAAGCAGCTCGC | 3.29
65 | TAGCCTAAGTCATTCAGGGGCCAGTATAGAAAGC | 0.478
66 | CCTTACGGGTCACTAACAGGTTATAGCATTTGGA | 3.92
67 | TTCCCAAGGTGAAAGGTCGTTGATGCACGCCTTG | 3.13
68 | AGAACGAGGGCACGCTGAGTTGATATCAGAGTAG | 2.5
69 | CTACCAAGGTGAACAAGGTCGTGGATTACTATTC | 2.45
70 | CGAACTAGGGCAAGGACAGTGAATCTCCGCACGC | 1.59
71 | CGAATTAGGTCAGAACAGGACAGTGAAGGATGAT | 3.29
72 | GCTCCTAGGTCAGGTTGGTCAGCTAACGGGTACG | 3.58
73 | TTACCTAGGTGAAAGGTCGTTGATGCACGCCTTG | 2.38
74 | TCTATTAGTTGATTAGGGCAACCAAAACAGCGGA | 0.905
75 | TCGAGTTGGTCAAAGGTCACACACTCGAAATGCG | 4.9
76 | CAAACTAGGTCACGAAAGGACAAAGTCGAATGAC | 4.54
77 | TAGCCTAGGTCAGATCGAGCCAGTATACGCTATA | 2.81
78 | AATACAGGGTCACTAGGCCAGACTAGGTACGAAT | 4.3
79 | CGTCCGAGGTCAGAGAGGTCAGTGAATGCCGAGT | 5.23
80 | CAAACTAAGTCACAGAGGTCAAAGTCCGTGCGTA | 4.05
